Data on five molecules can be found in PubChem BioAssay AID687043 (Milwaukee Institute for Drug Discovery, 2013).

SMILES strings stand for the structures. The campaign covered roughly 16,000 compounds. About 250 (1.6%) were called active.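 Rule for the calls: active = inhibition above the average over every tested compound plus 3 SD (cut at about 40% in these data); inactive = the rest.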 The entries come from a sample that favours actives as a whole.

In this assay the test system is Hepatitis C virus NS3 helicase. Nature of the assay: HCV NS3 helicase inhibitors, primary screen, biochemical, fluorescence polarization, ChemBridge library (AID 687043). Conditions: NS3h Cy5-dT15 DNA binding, at 100 µM, stronger effect = higher value.
As a reminder, the inhibition is the change of the read-out against control, counted positive when it falls. For `CCOc1cc(C=C2C(=O)NC(=O)NC2=O)cc(Br)c1OCCOc1ccccc1C`, the inhibition is 51.3% (active).

For the molecule `COc1cc(C)cc2oc(=O)c3c(c12)CCC3`, the inhibition was -2.5% (inactive).

In the case of `Nc1ccc(Cc2ccc(N)c(Cl)c2)cc1Cl`, the inhibition was 7.3% (inactive).

Regarding `COc1cccc(CN2CCN(Cc3ccccc3OC)CC2)c1`, the inhibition is -10.1% (inactive).

On to `Cc1ccccc1CN1CCN(C(=O)COc2ccc(Cl)cc2)CC1`, for which the inhibition was 8.5% (inactive).
